# Results published in PubChem BioAssay (NCATS).
# “And” between values parts separate entries of the source, which are not always exact repeats. Identical values can stand only once. A number with no mark means an inactive call. Results filed as inconclusive are left out. Entries that show only a call come without a potency. The source made the active and inactive calls. Unless noted, the call rests on the fitted dose curve; in most records, active means well fitted curve in the direction sought with a large enough effect; inconclusive means small, poorly fitted or top-dose-only effect, or another doubt; inactive means no such curve, though single readings can be large; an effect the other way counts as inactive or inconclusive.
# Tests used:
# [1] = target: Cytochrome P450 3A4 (Homo sapiens) (UniProt P08684); test: qHTS Assay for Inhibitors and Substrates of Cytochrome P450 3A4 (AID 884); details: recombinant CYP3A4, Luciferin-PPXE luminescence; series mostly up to 57.1 µM; further: nearly all actives have a fitted effect of over 50% in size
# Summary of the method: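 20 nM human CYP3A4 with 25 uM Luciferin-PPXE (at KM) in 200 mM KPO4, preincubated 10 min with compound; NADPH regeneration started a 60 min RT reaction. Luciferin detected by luminescence, normalized to 57 uM ketoconazole as full inhibition.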
# [2] = target: Cytochrome P450 3A4 (Homo sapiens) (UniProt P08684); test: qHTS Assay for Activators of Cytochrome P450 3A4 (AID 885); details: recombinant CYP3A4, Luciferin-PPXE luminescence, 60 min; series mostly up to 57.1 µM; further: nearly all actives have a fitted effect of over 65% in size; further: potency means the concentration at half of the fitted maximal effect
# Summary of the method: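 Human CYP3A4 (20 nM) with Luciferin-PPXE at 25 uM (its KM) in 200 mM KPO4; 10 min compound preincubation, then NADPH regeneration and 60 min reaction at RT. Luciferin read by luminescence; normalized to 57 uM ketoconazole full inhibition.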
# [3] = Cellular Toxicity (caspase-3) NIH 3T3 (AID 666); details: NIH 3T3 caspase-3 activation, apoptosis/toxicity, 0% DMSO, 100% is 100 µM tamoxifen; series mostly up to 92.2 µM;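 further: caspase signal read after 16 h compound exposure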
# Summary of the method: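 Mouse NIH 3T3 fibroblasts (1000/well) treated 16 h at 37 C; caspase-3/7 activity measured by Caspase-Glo 3/7 luminescence after 20 min. Normalized to DMSO and 100 uM tamoxifen; AC50 from Hill fits.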
# [4] = Cellular Toxicity (caspase-3) Renal Proximal Tubule (AID 667); details: renal proximal tubule cells; series mostly up to 91.7 µM;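 further: cells exposed to compound for 16 hours at 37 °C before detection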
# Summary of the method: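 Primary rat proximal tubule cells, 1000/well, 5 h plating at 37 °C, then compound 16 h at 37 °C. Caspase-Glo 3/7 reagent, 1 h RT, luminescence. Normalized to DMSO (basal) and 10 uM staurosporine (100%); Hill-fit AC50.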
# [5] = Cell Viability - LYMP2-001 (AID 921); details: LYMP2-001 lymphoblastoid cell viability; series mostly up to 92.2 µM; further: nearly all actives have a fitted effect of over 70% in size; further: potency means the concentration at half of the fitted maximal effect
# Summary of the method: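 Human lymphoblastoid cells (Coriell), 2500 per well, were preincubated 5 hr at 37 C, then exposed to compounds in complete medium for 24 hr at 37 C. Cellular ATP was read by CellTiter-Glo luminescence; AC50 from Hill fits of concentration-response data.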
# [6] = MultiTox-Fluor Cytotoxicity Assay - LYMP1-001 - Dead Cells (AID 946); details: LYMP1-001 lymphoblastoid cells, dead-cell protease fluorescence; series mostly up to 92.2 µM; further: potency means the concentration at half of the fitted maximal effect
# Summary of the method: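 LYMP1-001 lymphoblastoid cells (2500/well) treated 16 h at 37 C. Dead-cell protease cleavage of bis-AAF-R110 read at Ex/Em 485/520. Normalized to DMSO and 15 uM tetraoctylammonium bromide; AC50 from Hill fits.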
# [7] = MultiTox-Fluor Cytotoxicity Assay - LYMP1-001 - Live Cells (AID 947); details: LYMP1-001 lymphoblastoid cells, live-cell protease fluorescence viability; series mostly up to 92.2 µM; further: potency means the concentration at half of the fitted maximal effect
# [8] = Cell Viability - LYMP1-002 - Assay at 16 hr (AID 948); details: LYMP1-002 lymphoblastoid cell viability; series mostly up to 92.2 µM; further: potency means the concentration at half of the fitted maximal effect
# Summary of the method: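 Human lymphoblastoid cells (LYMP1-002), 2500/well, were preincubated 5 hr at 37 C, then exposed to compounds for 16 hr at 37 C in complete medium. Cellular ATP was read by CellTiter-Glo luminescence after 30 min at room temperature; AC50 from Hill fits.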
# [9] = target: Guanine nucleotide-binding protein G(i) subunit alpha-1 (Homo sapiens) (UniProt P63096); test: qHTS Assay for Inhibitors of RGS12 GoLoco Motif Activity (Green Fluorophore) (AID 879); details: Galphai1/FITC-RGS12 GoLoco peptide, fluorescence polarization; series mostly up to 57.1 µM;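 further: negative values mean loss of peptide binding seen as reduced polarization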
# Summary of the method: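 Fluorescence polarization assay: 50 nM Gαi1 with 10 nM FITC-labeled RGS12 GoLoco peptide in 10 mM Tris pH 7.5, 150 mM NaCl, 0.1 mM GDP, 0.05% NP40, 10 min at room temperature with compound.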
# [10] = target: Cytochrome P450 2C9 (Homo sapiens) (UniProt P11712); test: qHTS Assay for Inhibitors and Substrates of Cytochrome P450 2C9 (AID 883); details: recombinant CYP2C9, luciferin-H luminescence, 60 min; series mostly up to 57.1 µM; further: nearly all actives have a fitted effect of over 60% in size
# Summary of the method: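 Inhibition of CYP2C9 is scored as loss of luminescence, with 57uM sulphaphenazole defining 100% inhibition. Substrate Luciferin-H is used at 100uM, equal to its KM; enzyme at 10nM in 25mM KPO4, 60 min at 37C with NADPH regeneration.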
# [11] = target: Cytochrome P450 2D6 (Homo sapiens) (UniProt P10635); test: qHTS Assay for Inhibitors and Substrates of Cytochrome P450 2D6 (AID 891); details: recombinant CYP2D6, luciferin-ME EGE luminescence; series mostly up to 57.1 µM; further: potency means the concentration at half of the fitted maximal effect; nearly all actives have a fitted effect of over 60% in size
# Summary of the method: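 Human CYP2D6 (5 nM) with 30 uM Luciferin-ME EGE (at Km) in 100 mM KPO4, compound preincubated 10 min, then NADPH regeneration system for 60 min at room temperature. Luciferin read by luminescence; normalized to 1.43 uM quinidine.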
# [12] = target: Cytochrome P450 2C19 (Homo sapiens) (UniProt P33261); test: qHTS Assay for Inhibitors and Substrates of Cytochrome P450 2C19 (AID 899); details: recombinant CYP2C19, luciferin-H EGE luminescence; series mostly up to 57.1 µM; further: nearly all actives have a fitted effect of over 60% in size
# Summary of the method: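 5nM enzyme + 10uM Luciferin-H EGE (=KM), 50mM KPO4; cpd pin-transferred, 10 min 37C; NADPH regen, 60 min 37C; stopped w/ luciferin detection reagent, 20 min; luminescence. Normalized to 57uM ketoconazole (AC100).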
# [13] = qHTS Assay for Identification of Small Molecule Agonists for Hypoxia Response Element Signaling Pathway (AID 914; active means well fitted activation curve with a large enough effect in the signal ratio, with a control signal flat, not every such curve was filed as active; the % refers to the signal ratio); details: ME-180 (cervical carcinoma) HRE-bla reporter, beta-lactamase ratio, CoCl2, 17 h; stronger effect = higher value
# Summary of the method: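 HRE-bla ME-180 cells, overnight plating in Opti-MEM with 0.5% dialyzed FBS; cpd titration + EC50 CoCl2, 17 h, 37 degrees Celsius; CCF4 2.5 h RT; 460/530 nm ratio; AC50.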
# [14] = qHTS Assay for Identification of Small Molecule Agonists for Thrombopoietin (TPO) Signaling Pathway (AID 917); details: TPO signaling pathway reporter cells, agonist qHTS; series mostly up to 38.5 µM
# Summary of the method: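 Murine Ba/F3 cells stably expressing human TPO receptor and a Glycoprotein IIb promoter–luciferase reporter were IL-3-starved overnight, then treated with compounds plus TPO (26 pM final, its EC50) for 24 hrs at 37 C; luminescence was read.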
# [15] = target: Muscarinic acetylcholine receptor M1 (Rattus norvegicus) (UniProt P08482); test: qHTS Assay for Antagonists of Acetylcholine Muscarinic M1 Receptor: Kinetic Measurement of Intracellular Calcium Response (AID 943); details: M1-expressing cells, kinetic intracellular calcium fluorescence; series mostly up to 35.3 µM; further: potency means the concentration at half of the fitted maximal effect; nearly all actives have a fitted effect of over 75% in size
# Summary of the method: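 CHO cells expressing rat M1 receptor, Fluo-4 loaded, preincubated 10 min with compound, then stimulated with EC80 carbachol (100 nM final). Kinetic calcium fluorescence over 4 min; response taken as peak over basal signal.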
# [16] = target: Muscarinic acetylcholine receptor M1 (Rattus norvegicus) (UniProt P08482); test: qHTS Assay for Antagonists of Acetylcholine Muscarinic M1 Receptor: Measurement of IP-One Response (AID 944); details: CHO-M1 cells, IP-One HTRF, antagonist mode; series mostly up to 46.1 µM; further: potency means the concentration at half of the fitted maximal effect; nearly all actives have a fitted effect of over 75% in size
# Summary of the method: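 CHO cells stably expressing rat M1, pretreated 10 min with compound, then stimulated 30 min with carbachol at EC80 (200 nM) in LiCl-containing buffer pH 7.4; IP1 accumulation read by HTRF competition (665/620 nm).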
# [17] = target: Pyruvate kinase (Leishmania mexicana) (UniProt Q27686); test: qHTS Validation Assay for Inhibitors of Leishmania Mexicana Pyruvate Kinase (AID 945); details: purified L. mexicana pyruvate kinase, enzyme activity, E451W mutant enzyme; series mostly up to 57.5 µM
# Summary of the method: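 Luminescent ATP detection (PKLight) after a 1 h room-temperature reaction of 0.2 nM LmPYK E451W mutant with 0.5 mM PEP and 0.1 mM ADP at pH 7.2. Activity is normalized to DMSO-only control wells.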
# [18] = target: Pyruvate kinase PKM (Homo sapiens) (UniProt P14618); test: qHTS Assay for Activators of Human Muscle Pyruvate Kinase (AID 954; active means well fitted curve in the direction sought with a large enough effect, not every such curve was filed as active); details: purified human muscle pyruvate kinase, luciferase-coupled luminescence, 1 h; series mostly up to 57.5 µM
# Summary of the method: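 Purified human PKM2 (0.1 nM) with 0.5 mM PEP (Km) and 0.1 mM ADP in 50 mM imidazole pH 7.2, KCl, MgCl2, 1 h at room temperature; ATP formed read by coupled luciferase luminescence. Normalized to no-enzyme/110 uM thiadiazolimine inhibition; 0.3 nM enzyme column for activation.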
# [19] = Confirmation and Secondary Assay for Modulators of Hemoglobin Beta Chain Splicing at IVS2 654 locus (AID 910); details: HeLa EGFP-654 splicing reporter, GFP fluorescence, 48 h; series mostly up to 46.1 µM;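 further: HeLa cells stably carrying EGFP split by mutant beta-globin IVS2-654 intron; per-well total GFP intensity by laser scanning cytometry after 2-day treatment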
# Summary of the method: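 Readout: per-well total peak green fluorescence (488 nm ex, 500–520 nm em) from objects 5–250 µm, reflecting correct splicing of an EGFP-654 reporter. Compounds were applied for 2 days at 37 °C to overnight-plated HeLa EGFP-654 cells; controls were DMSO and 500 nM IVS2-654 PNA.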
# Cytochrome P450 3A4 (Homo sapiens), sequence (P08684 whole entry, looked up): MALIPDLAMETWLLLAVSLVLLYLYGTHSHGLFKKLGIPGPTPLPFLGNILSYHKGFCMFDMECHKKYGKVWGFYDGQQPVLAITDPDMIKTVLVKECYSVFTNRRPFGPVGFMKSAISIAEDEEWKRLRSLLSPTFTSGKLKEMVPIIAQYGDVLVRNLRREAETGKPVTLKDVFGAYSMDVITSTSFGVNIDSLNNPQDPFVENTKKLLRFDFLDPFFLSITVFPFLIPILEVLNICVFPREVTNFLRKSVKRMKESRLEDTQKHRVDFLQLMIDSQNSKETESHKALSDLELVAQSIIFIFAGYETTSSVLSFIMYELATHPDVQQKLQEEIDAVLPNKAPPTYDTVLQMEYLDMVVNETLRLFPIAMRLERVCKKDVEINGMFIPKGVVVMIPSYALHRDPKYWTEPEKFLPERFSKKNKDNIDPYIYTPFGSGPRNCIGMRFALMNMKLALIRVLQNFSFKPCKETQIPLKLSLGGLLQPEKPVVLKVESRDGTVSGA
# Muscarinic acetylcholine receptor M1 (Rattus norvegicus), sequence (P08482 whole entry, looked up): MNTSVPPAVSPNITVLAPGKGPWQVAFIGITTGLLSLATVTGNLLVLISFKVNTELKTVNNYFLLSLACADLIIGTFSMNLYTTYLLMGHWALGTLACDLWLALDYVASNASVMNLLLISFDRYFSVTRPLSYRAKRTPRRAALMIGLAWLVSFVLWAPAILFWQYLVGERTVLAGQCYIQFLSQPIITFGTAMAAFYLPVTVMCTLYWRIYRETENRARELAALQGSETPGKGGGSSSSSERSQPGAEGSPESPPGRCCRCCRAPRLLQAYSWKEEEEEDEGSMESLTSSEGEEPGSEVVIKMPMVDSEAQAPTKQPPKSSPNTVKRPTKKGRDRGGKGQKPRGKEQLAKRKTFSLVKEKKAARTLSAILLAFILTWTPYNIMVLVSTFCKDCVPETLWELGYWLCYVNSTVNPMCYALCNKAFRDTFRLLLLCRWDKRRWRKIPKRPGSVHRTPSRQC
# Cytochrome P450 2D6 (Homo sapiens), sequence (P10635 whole entry, looked up): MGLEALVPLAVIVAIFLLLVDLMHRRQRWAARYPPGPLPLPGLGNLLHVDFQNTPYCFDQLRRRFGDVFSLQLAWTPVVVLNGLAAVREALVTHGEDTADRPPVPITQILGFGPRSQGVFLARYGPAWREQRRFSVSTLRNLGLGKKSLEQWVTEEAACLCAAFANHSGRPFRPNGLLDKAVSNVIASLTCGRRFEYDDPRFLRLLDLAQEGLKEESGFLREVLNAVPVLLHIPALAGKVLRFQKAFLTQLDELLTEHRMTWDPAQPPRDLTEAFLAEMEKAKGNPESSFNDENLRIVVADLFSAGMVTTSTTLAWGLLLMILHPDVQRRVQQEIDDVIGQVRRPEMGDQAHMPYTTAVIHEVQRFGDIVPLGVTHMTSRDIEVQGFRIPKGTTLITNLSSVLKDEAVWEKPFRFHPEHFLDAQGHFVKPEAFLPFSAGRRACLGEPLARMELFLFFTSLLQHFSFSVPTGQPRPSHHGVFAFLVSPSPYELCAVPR
# Pyruvate kinase (Leishmania mexicana), sequence (Q27686 2-499 E452W): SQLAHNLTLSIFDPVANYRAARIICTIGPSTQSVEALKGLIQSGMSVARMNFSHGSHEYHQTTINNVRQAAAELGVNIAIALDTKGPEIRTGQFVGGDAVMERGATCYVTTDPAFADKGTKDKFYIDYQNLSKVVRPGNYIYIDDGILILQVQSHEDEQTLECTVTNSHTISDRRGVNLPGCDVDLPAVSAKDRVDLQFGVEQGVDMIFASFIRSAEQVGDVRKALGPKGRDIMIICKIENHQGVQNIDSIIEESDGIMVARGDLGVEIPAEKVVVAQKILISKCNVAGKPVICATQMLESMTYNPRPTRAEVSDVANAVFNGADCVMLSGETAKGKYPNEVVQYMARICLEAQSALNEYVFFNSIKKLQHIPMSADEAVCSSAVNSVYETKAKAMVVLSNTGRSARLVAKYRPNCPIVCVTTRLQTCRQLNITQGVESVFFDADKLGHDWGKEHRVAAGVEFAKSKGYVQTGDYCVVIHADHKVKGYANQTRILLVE
# Guanine nucleotide-binding protein G(i) subunit alpha-1 (Homo sapiens), sequence (P63096 whole entry, looked up): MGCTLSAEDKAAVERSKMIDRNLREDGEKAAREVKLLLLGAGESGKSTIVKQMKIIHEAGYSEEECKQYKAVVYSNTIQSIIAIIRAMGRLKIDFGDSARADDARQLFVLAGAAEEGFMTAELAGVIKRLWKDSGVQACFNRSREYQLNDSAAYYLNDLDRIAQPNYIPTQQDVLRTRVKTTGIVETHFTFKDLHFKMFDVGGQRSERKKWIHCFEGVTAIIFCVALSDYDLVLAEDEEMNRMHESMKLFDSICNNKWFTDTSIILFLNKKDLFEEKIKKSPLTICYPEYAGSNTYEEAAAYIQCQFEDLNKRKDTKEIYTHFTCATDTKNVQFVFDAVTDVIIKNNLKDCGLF
# Cytochrome P450 2C19 (Homo sapiens), sequence (P33261 whole entry, looked up): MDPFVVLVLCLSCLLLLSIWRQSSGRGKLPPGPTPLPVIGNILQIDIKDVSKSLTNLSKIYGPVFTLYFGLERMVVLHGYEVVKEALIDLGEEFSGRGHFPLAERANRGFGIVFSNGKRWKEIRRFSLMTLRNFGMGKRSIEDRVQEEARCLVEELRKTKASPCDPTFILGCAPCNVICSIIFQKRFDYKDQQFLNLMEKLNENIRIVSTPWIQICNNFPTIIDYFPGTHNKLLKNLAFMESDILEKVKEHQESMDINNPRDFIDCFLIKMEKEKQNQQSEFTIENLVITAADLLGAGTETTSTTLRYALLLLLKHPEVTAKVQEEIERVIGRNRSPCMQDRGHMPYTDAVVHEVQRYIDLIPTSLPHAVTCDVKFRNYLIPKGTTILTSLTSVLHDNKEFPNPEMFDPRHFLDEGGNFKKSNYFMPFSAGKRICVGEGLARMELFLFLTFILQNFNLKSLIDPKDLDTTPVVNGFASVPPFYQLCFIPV
# Pyruvate kinase PKM (Homo sapiens), sequence (P14618 whole entry, looked up): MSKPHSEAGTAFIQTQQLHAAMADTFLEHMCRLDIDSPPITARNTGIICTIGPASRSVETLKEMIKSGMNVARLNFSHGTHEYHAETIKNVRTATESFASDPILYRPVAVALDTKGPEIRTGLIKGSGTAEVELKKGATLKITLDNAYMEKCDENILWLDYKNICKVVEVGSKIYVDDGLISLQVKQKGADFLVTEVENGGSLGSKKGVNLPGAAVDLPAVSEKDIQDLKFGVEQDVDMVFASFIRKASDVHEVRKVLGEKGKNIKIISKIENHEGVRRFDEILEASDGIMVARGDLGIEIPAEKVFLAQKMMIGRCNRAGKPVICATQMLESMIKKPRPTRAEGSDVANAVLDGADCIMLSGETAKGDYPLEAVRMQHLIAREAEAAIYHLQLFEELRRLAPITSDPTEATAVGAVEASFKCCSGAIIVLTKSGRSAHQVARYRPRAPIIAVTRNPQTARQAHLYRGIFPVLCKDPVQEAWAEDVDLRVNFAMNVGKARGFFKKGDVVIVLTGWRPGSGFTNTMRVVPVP
# Cytochrome P450 2C9 (Homo sapiens), sequence (P11712 whole entry, looked up): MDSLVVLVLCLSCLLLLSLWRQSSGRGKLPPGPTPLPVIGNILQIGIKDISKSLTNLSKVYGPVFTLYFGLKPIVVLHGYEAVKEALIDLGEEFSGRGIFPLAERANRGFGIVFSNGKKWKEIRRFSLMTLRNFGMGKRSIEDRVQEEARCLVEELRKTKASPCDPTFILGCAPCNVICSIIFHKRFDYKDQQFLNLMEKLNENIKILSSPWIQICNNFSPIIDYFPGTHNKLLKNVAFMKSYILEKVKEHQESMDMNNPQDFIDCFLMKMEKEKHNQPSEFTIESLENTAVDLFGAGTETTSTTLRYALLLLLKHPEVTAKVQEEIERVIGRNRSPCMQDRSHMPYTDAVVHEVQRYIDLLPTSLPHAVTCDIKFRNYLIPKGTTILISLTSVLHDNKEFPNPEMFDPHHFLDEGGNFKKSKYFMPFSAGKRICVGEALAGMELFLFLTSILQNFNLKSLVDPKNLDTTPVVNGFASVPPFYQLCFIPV
compound,measurement,setting,value
Oc1ccc2[nH]cc(CCCCN3CC=C(c4ccccc4)CC3)c2c1,Potency,[1],inactive
same,Potency,[2],3.98 µM (active)
CNC(=O)Oc1cccc2ccccc12,outcome,[3],inactive
same,outcome,[4],inactive
same,Potency,[1],inactive
same,Potency,[5],inactive
same,Potency,[6],inactive
same,Potency,[7],inactive
same,Potency,[8],inactive
O=C(CCl)c1ccc(Cl)cc1Cl,outcome,[3],inactive
same,outcome,[4],inactive
same,Potency,[1],inactive
same,Potency,[5],3.98 µM (active)
same,Potency,[6],10 µM (active)
same,Potency,[7],12.6 µM (active)
same,Potency,[8],15.8 µM (active)
CN1[C@@H]2CC[C@H]1CC(OC(=O)c1cc(Cl)cc(Cl)c1)C2 (stereo partly drawn),outcome,[9],inactive
same,Potency,[10],inactive
same,Potency,[1],inactive
same,Potency,[11],100 nM (active) and 7.9 nM (active)
same,Potency,[12],inactive
same,activation,[13],16.3%
same,outcome,[14],inactive
same,Potency,[15],3.16 µM (active)
same,Potency,[16],3.98 µM (active)
same,outcome,[17],inactive
same,outcome,[18],inactive
CN1CCc2cc(Cl)c(O)cc2[C@H]2c3ccccc3CC[C@@H]21,Potency,[1],inactive
C[C@@H]1C[C@@H]([C@H](O)CC2CC(=O)NC(=O)C2)C(=O)[C@@H](C)C1,outcome,[4],inactive
same,Potency,[5],1.26 µM (active) and 1.58 µM (active)
same,Potency,[6],inactive
same,Potency,[7],inactive
same,Potency,[8],inactive
COc1ccc(C(=O)N2CCCC2=O)cc1,outcome,[9],inactive
same,outcome,[19],inactive
same,outcome,[14],inactive
same,outcome,[17],inactive
same,outcome,[18],inactive
CC[n+]1c(-c2ccccc2)c2cc(N)ccc2c2ccc(N)cc21,outcome,[4],inactive
same,Potency,[2],inactive
same,outcome,[19],inactive
same,Potency,[5],7.94 µM (active)
same,Potency,[6],39.8 µM (active)
same,Potency,[7],25.1 µM (active)
COP(=O)(OC)OC=C(Cl)Cl,outcome,[3],inactive
same,outcome,[4],inactive
same,Potency,[5],inactive
same,Potency,[6],inactive
same,Potency,[7],inactive
same,Potency,[8],inactive
CCCCN(CCCC)CCC(O)c1cc2c(Cl)cc(Cl)cc2c2cc(C(F)(F)F)ccc12 (stereo not drawn),Potency,[2],inactive
same,Potency,[11],3.98 µM (active)
O=C1NCN(c2ccccc2)C12CCN(CCCOc1ccc(F)cc1)CC2,Potency,[11],0.158 µM (active)
CC(C)[N+](C)(CCC(C(N)=O)(c1ccccc1)c1ccccc1)C(C)C,Potency,[1],inactive
same,Potency,[11],3.98 µM (active)
same,outcome,[19],inactive
c1ccc(-c2ccc(C(c3ccccc3)n3ccnc3)cc2)cc1 (stereo not drawn),Potency,[2],inactive
Cc1ccc(N=CN(C)C=Nc2ccc(C)cc2C)c(C)c1,outcome,[19],inactive
CCNc1nc(Cl)nc(NCC)n1,Potency,[1],inactive
same,outcome,[19],inactive
COC(=O)C1=C(C)NC(C)=C(C(=O)OC)C1c1ccccc1[N+](=O)[O-],Potency,[6],50.1 µM (active)
Clc1ccc(CSC(Cn2ccnc2)c2ccc(Cl)cc2Cl)cc1 (stereo not drawn),Potency,[2],inactive
same,outcome,[19],inactive
CC(=O)c1ccc2c(c1)N(CCCN(C)C)c1ccccc1S2,Potency,[11],2.51 µM (active)
Cc1cc(C(C)(C)C)cc(C)c1CC1=NCCN1,Potency,[15],5.62 µM (active)
same,Potency,[16],10 µM (active)
CCCCCCCCCCCCCCCC[n+]1ccccc1,Potency,[1],inactive
same,outcome,[19],inactive
N#Cc1nn(-c2c(Cl)cc(C(F)(F)F)cc2Cl)c(N)c1S(=O)C(F)(F)F (stereo not drawn),Potency,[2],inactive
same,outcome,[19],inactive
NC(N)=NCCC[C@H](N)C(=O)O,Potency,[12],inactive
O=C(NC(=O)c1c(F)cccc1F)Nc1cc(Cl)c(OC(F)(F)C(F)C(F)(F)F)cc1Cl (stereo not drawn),Potency,[1],inactive
same,outcome,[19],inactive
Clc1ccc(C(OCCN2CCCCC2)c2ccccc2)cc1 (stereo not drawn),Potency,[2],inactive
same,outcome,[19],inactive
CN(C)CC/C=C1\c2ccccc2Sc2ccc(Cl)cc21,Potency,[11],2.51 µM (active)
CN(C)C(=O)Oc1cc(OC(=O)N(C)C)cc(C(O)CNC(C)(C)C)c1 (stereo not drawn),Potency,[1],inactive
same,outcome,[19],inactive
CCCC(C)C1(CC)C(=O)N=C(S)NC1=O (stereo not drawn),outcome,[19],inactive
Clc1ccc(CO/N=C(\Cn2ccnc2)c2ccc(Cl)cc2Cl)c(Cl)c1,Potency,[2],inactive
same,outcome,[19],inactive
Oc1ccc(Cl)cc1Cc1cc(Cl)ccc1O,Potency,[2],inactive
O=C(CCCN1CCC(n2c(=O)[nH]c3ccccc32)CC1)c1ccc(F)cc1,Potency,[11],6.31 µM (active)
